Results filed as inconclusive are left out. Values without a mark were called inactive. Activity calls are given as the source filed them. The call rests on the fitted dose curve; in most records, active means well fitted curve in the direction sought with a large enough effect; inconclusive means small, poorly fitted or top-dose-only effect, or another doubt; inactive means no such curve, though single readings can be large or run the other way.
On the % scale 0 is the no-effect control and ±100 the full control effect; potency means the concentration at half of the fitted maximal effect.

The assay is described as follows: qHTS Assay for Identifying Gametocytocidal Compounds (AID 743244).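 On max response: actives lower the fluorescent signal which means gametocytes are killed.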 Conditions: P. falciparum 3D7 stage III-V gametocytes, alamarBlue, 72 h; max response: hits give low values. The text has this: Malaria cases and deaths have dropped 50% in 29 countries since 2000 due to the combined effects of long-lasting insecticidal bednets, indoor residual spraying, and artemisinin-based combination therapies (ACTs). This success has raised hopes for malaria eradication and consequently stimulated interest in developing new reagents that block gametocyte transmission such as novel and safe gametocytocidal drugs. However, previous drug development efforts have focused primarily on the asexual parasites that cause symptoms, but not malaria transmission. Consequently, patients can remain infectious for weeks after the clearance of asexual parasites and clinical symptoms. To be transmitted from person to person via a mosquito, the parasites must switch from asexual to sexual development and produce male and female gametocytes. Malaria gametocytes consist of five stages (I, II, III, IV and V). The late stage gametocytes (III, IV and V) are difficult to be cultured in vitro and the long lifespan of mature gametocytes allows them being transmitted from host to mosquitoes unless they are completely eliminated by gametocytocidal agents. To identify gametocytocidal compounds which are capable of killing late stage P. falciparum gametocytes, a high throughput gametocyte viability assay was employed. This assay uses oxidoreduction indicator, alamarBlue, as a general measure of metabolic activity of gametocytes. Within live cells, the nonfluorescent resazurin is reduced to resorufin, a bright red fluorescence dye. Fluorescence decreases upon treatment of gametocytocidal compounds. P. falciparum gametocyte (3D7 strain) was used in this study.
The 1536-well gametocycidal viability assay was based on the previous method of Tanaka et al. Stage III-V gametocytes were tested against three compound libraries, including 4265 compounds from NCGC pharmaceutical collection, 400 from Malaria Box library, and 550 from an internal collection of kinase inhibitors. Briefly, 2.5 ul/well incomplete medium was dispensed into each well of 1,536-well plates using the Multidrop Combi followed by 23 nl compound transferring using the NX-TR Pintool (WAKO Scientific Solutions, San Diego, CA). Then, 2.5 ul/well of gametocytes was dispensed with a seeding density of 20,000 cells/well using the Multidrop Combi. The assay plates were incubated for 72 h at 37C with 5% CO2. After addition of 5 ul/well of 2X AlamarBlue dye (Life Technologies, cat. no. DAL1100), the plates were incubated for 24 h at 37C with 5% CO2 and then were read in a fluorescence detection mode (Ex = 525 nm, Em = 598 nm) on a ViewLux plate reader (PerkinElmer).
For orientation: Quantitative high-throughput screening tests each substance at several concentrations.
Take `OC[C@H]1NC[C@@H](O)[C@@H]1O`: the max response was 20.9%.
As for `O=c1ccc2c(OCCCCc3ccccc3)c3ccoc3cc2o1`, the max response was 10.3%.
In the case of `Nc1ncnc2c1ncn2C1CCCO1` (stereo not given), the max response is -5.04%.
Still for that read-out and setting: as for `NCCCNCCCCNCCCN`, the figure is 28.9%.
Still for that read-out and setting: as for `CC(O)C(O)[C@H]1CNc2nc(N)[nH]c(=O)c2N1` (stereo not given in full), the figure is 8.13%; as for `CN1CC(O)C(O)C(O)C1CO` (stereo not given), 11.6%.
As to `Oc1cc2c(cc1O)C(c1ccccc1)CNCC2` (stereo not given), the max response is 20.1%.
Take `NC1(C(=O)O)CCc2cc(C(=O)O)ccc21` (stereo not given): the max response is 9.78%.
The same measure, in the same setting: as for `CC(/C=C/c1cccc(Oc2ccc(F)cc2)c1)N(O)C(N)=O` (stereo not given), the figure is 13.8%; as for `N[C@H]1CONC1=O`, 7.19%; as for `CCCOC(=O)c1c(-c2ccccc2)nc(CC)c(C(=O)SCC)c1CCC`, 9.8%.
Same read-out and setting: to `Nc1ccc(-c2ccc3ccccc3n2)cc1` belongs 11.1%; to `c1ccc(C(NCCNC(c2ccccc2)c2ccccc2)c2ccccc2)cc1`, -2.86%; to `O=c1oc(Cl)c(Cl)c2ccccc12`, 31%.
With `NC(Cc1cccc(-c2ccccc2CP(=O)(O)O)c1)C(=O)O` (stereo not given), the max response is 13.4%.
For the compound `O=C(O)/C=C/c1ccc(O)c(O)c1`, the max response was 8.93%.
Still for that read-out and setting: as for `CSC(=N)N`, the figure is 32.5%.
Consider `Cc1cccc(C)c1OCC(N)C(C)C` (stereo not given), for which the Potency was 23.5 µM (active).
As to `Nc1nc2[nH]c(=O)cnc2c(=O)[nH]1`, the max response is 4%.
Take `CC[C@H](NC(=O)c1c(C)c(-c2ccccc2)nc2ccccc12)c1ccccc1`: the max response was 5.87%.
`Brc1c(Br)c(Br)c2[nH]cnc2c1Br`: the max response was 7.09%.
Take `OCC1NCC(O)C(O)C1O` (stereo not given): the max response was 29.9%.
Same read-out and setting: to `COC1(C2=NCCN2)COc2ccccc2O1` (stereo not given) belongs 25.5%; to `NC(N)=NC(N)=Nc1ccccc1`, 28.5%.
Regarding `CC(C)Cn1c(=O)n(C)c(=O)c2[nH]cnc21`, the max response is 4.24%.
Consider `CN1CCc2cc(Cl)c(O)cc2[C@@H](c2ccccc2)C1`, for which the max response was 34.1%.
Same read-out and setting: as for `Cc1nc(N=Nc2ccc(C(=O)O)cc2)c(COP(=O)(O)O)c(C=O)c1O`, the figure is 5.37%; as for `N#CC(=C(\N)Sc1ccccc1N)/C(C#N)=C(/N)Sc1ccccc1N`, 14.1%.
The same measure, in the same setting: to `CNc1cc(NS(=O)(=O)c2ccc(N)cc2)nc(NC)n1` belongs 12.8%; to `Nc1nc2c(cnn2CCc2ccccc2)c2nc(-c3ccco3)nn12`, -5.77%.
On to `O=c1[nH]ccc2c(O)cccc12`, for which the max response was 22.6%.
On the same count and under the same terms, as for `NC(C(=O)N[C@@H]1C(=O)N2C(C(=O)O)=C(Cl)CS[C@H]12)c1ccccc1` (stereo not given in full), the figure is 8.93%; as for `CCCCCC[C@@H]([C@@H](C)O)n1cnc2c(N)ncnc21`, 12%.
Same read-out and setting: as for `NC(N)=N[C@@H](CCC(=O)O)C(=O)O`, the figure is -1.42%; as for `N=C(N)c1ccccc1`, 17.2%; as for `CCCn1c(=O)c(C)cn2nc(N)nc12`, -2.34%.
The same measure, in the same setting: to `COc1ccc(CCn2nnnc2C2(c3ccc(C)cc3)CC2)cc1` belongs 13.1%; to `Nc1nc2ccc(Cl)cc2c2nc(-c3ccco3)nn12`, -3.79%; to `Cn1ccnc1`, 14.7%.
For `C[C@H]1CC2C3CCC4=CC(=O)C=C[C@]4(C)[C@@]3(Cl)[C@@H](O)C[C@]2(C)[C@@]1(O)C(=O)CO` (stereo not given in full), the max response was -6.5%.

Source of the values: PubChem BioAssay (NCATS).
